# Bioassay records deposited in PubChem by Center for Chemical Genomics, University of Michigan.
# Dicer processing: inhibitors of Dicer pre-microRNA processing, primary screen, biochemical, cat-ELCCA, chemiluminescence; cat-ELCCA pre-miR-21 Dicer processing; hits give high values; actives 6% (n = 47,000); z-score at 25 µM; in the data active = z-score above about 3, passing the limit was not always enough;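 note: higher signal means more uncleaved substrate so more Dicer inhibition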
# Hits are given with their value; 0 = inactive. This is one part of a sample in which hits are shown more often than they occur.
SMILES,Dicer processing
COC(=O)c1c(NC(=O)CSc2ncnc3sc(C)c(C)c23)sc2c1CCCC2,0
Cc1ccc(-c2nc3cc(NC(=O)c4ccc([N+](=O)[O-])o4)ccc3o2)cc1,0
S=c1[nH]nc(Nc2ccccc2Cl)s1,0
Cc1ccc(C2C3=C(Nc4c2c(=O)[nH]c(=O)n4C)c2ccccc2C3=O)cc1 (stereo not drawn),0
O=[N+]([O-])c1ccsc1NCc1ccccc1,0
Oc1c(-c2cc(C(F)(F)F)[nH]n2)ccc2ccccc12,0
Fc1ccc(Nc2cccc3nonc23)cc1,0
CC(C)(C)NC1CC(=O)N(c2ccccc2)C1=O (stereo not drawn),0
O=c1oc(-c2ccccc2)nc2sc3c(c12)CCCC3,0
Cc1cc(=O)[nH]c(N/N=C/c2ccncc2)n1,0
CC(Oc1ccc(Cl)cc1)c1n[nH]c(=S)n1-c1ccccc1 (stereo not drawn),0
CCN(C(=O)C(=O)c1c[nH]c2ccccc12)c1ccccc1,0
O=C(NCCCCCCNC(=O)NCc1ccccc1)NCc1ccccc1,0
CC(C)(C)c1ccc(N2C(=O)CC(c3ccccc3)C2=O)cc1 (stereo not drawn),5.32
CCCCSC1=C(C#N)C(=O)NC(c2ccc(O)cc2)S1 (stereo not drawn),0
CN(C)c1nc(N2CCOCC2)nc(N(c2ccccc2)c2ccccc2)n1,0
COCCCNC(=S)N/N=C/c1ccc(O)cc1O,0
Oc1ccccc1O,0
ON(Cc1ccc(Cl)cc1)Cc1ccc(Cl)cc1,3.01
CSc1ncc2c(n1)CC(C)(C)C/C2=N\OC(=O)c1cccc(C(F)(F)F)c1,0
Cc1nonc1NC(=O)N1CCOCC1,5.94
CC1=C(C(=O)OCCOC(C)C)C(c2cccs2)C2=C(CC(c3cccs3)CC2=O)N1 (stereo not drawn),4.1
CCc1ccc(O)c(C(=O)c2cnc3cc(-c4ccc(OC)cc4)nn3c2)c1,0
O=C(c1nc2nc(-c3ccccc3)cc(C(F)(F)F)n2n1)N1CCOCC1,0
COC(=O)/C=C(/Nc1cc(OC)ccc1OC)C(=O)OC,0
SMILES,Dicer processing
COc1ccc2c(c1)[C@@H]1C=CC[C@@H]1[C@H](c1ccc(C(=O)O)cc1)N2,4.16
O=C(O)CCC(=O)Nc1nc2n(n1)C(c1ccccc1)C=C(c1ccc(Cl)cc1)N2 (stereo not drawn),0
O=C1CC2(CCCC2)C(=O)N1c1ccc(S(=O)(=O)NCCCNc2ncc(C(F)(F)F)cc2Cl)cc1Cl,0
Cc1ccccc1CN1C(=O)C(=O)c2cc(Cl)ccc21,0
Cc1ccc2c(C)nc(NC3=NCN(Cc4ccccc4)CN3)nc2c1,0
Cn1c(CSc2cccs2)nnc1SCc1ccccc1,0
COC(=O)c1ccccc1NC(=S)N(C)C,0
Cc1cc(NC(=S)NN)ccc1Br,4.1
COc1ccc(NC(=O)c2cnn3c2NC(c2ccco2)CC3C(F)(F)F)c(OC)c1 (stereo not drawn),0
O=C(O)c1ccc(C2(c3ccc(C(=O)O)cc3)OC(=O)c3ccccc32)cc1,0
COC(=O)c1ccccc1NC1SC(=O)N(c2ccccc2)C1=O (stereo not drawn),0
CSc1nc(C)nc(N/C=C(\C#N)S(=O)(=O)c2ccc(C)cc2)n1,0
CC1=C(C(=O)OCCc2ccccc2)C(c2coc3ccc(Cl)cc3c2=O)C2=C(CCCC2=O)N1 (stereo not drawn),0
COc1ccc(NC(=O)c2scc(S(=O)(=O)C(C)C)c2N)cc1,0
COc1cc2c(cc1OC)C(c1cccc(Cl)c1)NCC2 (stereo not drawn),0
Fc1ccc(-n2c(-c3cccs3)cs/c2=N\c2ccccn2)cc1,0
O=c1[nH]c2cc(C(F)(F)F)ccc2n1-c1cc(C(F)(F)F)ccc1O,0
CSc1nc(NC(=O)NS(=O)(=O)Oc2ccc(Cl)cc2Cl)nc(N2CCOCC2)n1,0
Cc1cc(=O)oc2cc(NS(=O)(=O)c3ccc4c(c3)CCO4)ccc12,0
Cc1ccc2c(Cl)c(C(=O)Nc3nc(C)c(C)s3)sc2c1,3.58
CCN(CC#CCC1(O)c2ccccc2-c2ccccc21)CCO,0
CC1(C)CC(=O)C2=C(C1)Nc1ccccc1NC2c1cc(Cl)ccc1O (stereo not drawn),3.88
CCOC(=O)CSc1ccc(C(=O)O)c2c(C(=O)O)cccc12,0
S=C(NNc1c(Cl)cncc1Cl)Nc1ccc(Cl)cc1Cl,6.72
CCOC(=O)/C=C(C)/C=C/C=C(C)/C=C/c1c(C)cc(OC)c(C)c1C,0
CCNC(=S)Nc1ccc(Cl)cc1Cl,0
CN1CCN(C(=O)Oc2ccccc2)CC1,3.81
